For 26 compounds, survival results are on record in PubChem BioAssay AID463173 (ICCB-Longwood Screening Facility, Harvard Medical School, 2010).

Among all 52,000 compounds or so, about 4,300 (8.3%) were called active. The sample holds actives, similar compounds and a random draw of the others, so the mix is not that of the screen. Values without a mark were called inactive. No stated cut-off is given here; in the data, active means survival mostly below about 52% (no sharp cut-off); inactive means mostly above about 56%.

This test relates to DeltatarO mutant. Description: growth inhibition of S. aureus wild type versus tarO mutant, primary screen, teichoic acid synthesis inhibitors, RN4220, OD600 (AID 463173). Conditions: OD600, 18 h, hits give low values, screened at 18.75 µg/mL (by protocol).
As for `COc1ccc(-c2nc3ccccc3s2)cc1NC(=O)c1cc2ccccc2o1`, the survival was 38% (active).

With `O=C(NCCc1ccccc1)C1CCC(CNS(=O)(=O)c2ccccc2)CC1` (stereo unspecified), the survival was 91%.

Regarding `CC1=C(C(=O)Nc2ccc(C)cc2Cl)C2(CCCCCC2)OC1=O`, the survival is 89%.

On to `Cc1ccc(NC(=O)c2cccc(NC(=O)N3CCSc4ncccc43)c2)cc1Cl`, for which the survival is 88%.

As to `CN(c1ncnc2onc(-c3cccc(Cl)c3)c12)C1CCCCC1`, the survival was -17% (active).

As for `O=C(NC1CCCCC1)c1ccc2c(c1)sc1nc(-c3ccc(F)cc3)cn12`, the survival was 62%.

With `COc1cc(NS(=O)(=O)c2ccc3oc(=O)c4ncn(C)c4c3c2)cc(OC)c1`, the survival is 126%.

For `CC(C)(C)OC(=O)N1CCC(c2c(C(=O)NCc3ccccc3)cnn2-c2cccc(F)c2)CC1`, the survival is 108%.

Take `O=C(COCc1cc(-c2ccco2)on1)Nc1cc(Cl)ccc1O`: the survival was 0% (active).

Turning to `Cc1cc(C)n(-c2n[nH]c(=S)c3ccccc23)n1`, the survival was 81%.

With `CCN(c1ccccc1)S(=O)(=O)c1ccc2[nH]cc(C(=O)NC3CCCCC3)c(=O)c2c1`, the survival is 82%.

On to `Cc1cc(NC(=O)c2ccccc2Cl)ccc1NC(=O)c1ccccc1`, for which the survival was 77%.

On to `Cc1[nH]c(=O)[nH]c(=O)c1NC(=O)c1ccccc1`, for which the survival was 88%.

Turning to `NS(=O)(=O)c1ccc(CCNC(=O)Cn2c(=O)c3cccn3c3ccc(F)cc32)cc1`, the survival was 89%.

In the case of `COc1cc(C(=O)Nc2ccc(NC(=O)c3ccc(Br)cc3)cc2)cc(OC)c1OC`, the survival was 75%.

With `Cc1ccc2c(CN3CCN(Cc4ccccc4Cl)CC3)cc(=O)oc2c1`, the survival is 43%.

`CC(C)COc1ccc(C(=O)Nc2nnc(S(=O)(=O)N(C)Cc3ccco3)s2)cc1`: the survival is 79%.

Consider `COc1ccc(NC(=O)/C(C#N)=C/c2ccc(C)o2)cc1`, for which the survival was 77%.

`COc1cccc(Cc2nc3ccccc3nc2SCC(=O)Nc2ccccc2F)c1`: the survival was 67%.

As for `Cc1ccccc1N1CCN(S(=O)(=O)c2nnc(NC(=O)c3ccc(Cl)cc3)s2)CC1`, the survival is 43% (active).

On to `CC(=O)NCCNC(=O)CCCc1nnc2n(CCC(C)C)c(=O)c3sccc3n12`, for which the survival was 90%.

Regarding `CCOc1cc(C#N)c(NC(=O)c2ccc(OC)c(S(=O)(=O)N3CCCC3)c2)cc1OCC`, the survival was 52%.

For the compound `CCOc1ccc(Cn2c(=O)oc3ccccc32)cc1`, the survival was 117%.

As to `COc1ccc(Cc2nc3ccccc3n2Cc2ccccc2C)cc1`, the survival is -3% (active).

Consider `Cc1ccc(NC(=O)Nc2cccs2)c(C)c1`, for which the survival was 91%.

For the compound `N#Cc1cc2c(cc1C#N)Oc1ccccc1O2`, the survival was 103%.
